Sampled rows, rich in hits. Any-hit rate of the full collection: about 4.5%.
hgDAF-12 ag: activates the H. glycines DAF-12 receptor ligand-binding domain | HEK293 GAL4-hgDAF12 UAS-luciferase reporter, agonist luminescence; normalized to butyrate control | 1.8% of 370,000 active | activation, % at 6.8 µM;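 active = activation above a cutoff set at the mean of all screened compounds plus 3 SD, cut at about 10% in these data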;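 also: 0% = DMSO wells and 100% = sodium butyrate wells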
DAX1 inh-1: NR0B1 (DAX1) inhibition; P51843; HEK293 Gal4-DAX1 luciferase reporter, luminescence; inhibition, % at 6.75 µM; 0.99% of 340,000 active; AID 504766;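 active = inhibition above the mean over all tested compounds plus 3 SD, cut at about 4.2% in these data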;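 also: 0% = DAX1-transfected cells with DMSO and 100% = empty-vector control cells with DMSO; inhibition shows as a rise in luminescence from relieved DAX1 repression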
Target sequence (P51843 207-470 limits assumed): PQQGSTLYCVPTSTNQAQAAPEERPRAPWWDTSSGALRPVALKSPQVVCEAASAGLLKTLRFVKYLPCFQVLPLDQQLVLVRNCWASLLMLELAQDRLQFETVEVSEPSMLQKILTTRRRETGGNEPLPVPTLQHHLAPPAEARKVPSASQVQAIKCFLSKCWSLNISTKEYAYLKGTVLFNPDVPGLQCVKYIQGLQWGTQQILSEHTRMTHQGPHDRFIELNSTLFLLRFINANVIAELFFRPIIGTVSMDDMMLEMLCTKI
DAX1 inh-2: blocks DAX1 repression of SF-1 activated StAR promoter. HEK293T StAR-luciferase reporter, SF-1/DAX-1 repression relief. inhibition, % at 6.8 µM. 1.1% of 370,000 active. AID 652010;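 active = inhibition above the mean over all tested compounds plus 3 SD, cut at about 3.6% in these data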;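 also: 0% = DAX-1 cells with DMSO and 100% = cells lacking DAX-1 with DMSO; higher inhibition means more luminescence from relief of DAX-1 repression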
hcDAF12 agonist: H. contortus DAF-12 activation, primary screen; HEK293 hcDAF-12 lit1-tk-luc reporter, luminescence; 0% DMSO, 100% Δ7-dafachronic acid; activation, % at 6.8 µM; 1.4% of 370,000 active; AID 652067;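 active = activation above the mean of all tested compounds plus 3 SD, cut at about 5.5% in these data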;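 also: 100% = response to 3 µM Δ7-dafachronic acid high control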
GAA850 FXN act: activators of GAA850 frataxin (FXN) promoter | HEK293 lucGAA850 FXN promoter luciferase reporter, 24 h; percent of 10 µM SAHA response | activation, % at 6 µM | 0.56% of 360,000 active | AID 540364;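 active = activation above the average of all compounds screened plus 3 SD, cutoff fixed separately per campaign, cut at about 7.5% in these data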;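 also: 0% = DMSO wells and 100% = 10 µM SAHA wells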
ssDAF12 agonist: S. stercoralis DAF-12 activation, primary screen. activation, % at 6.8 µM. HEK293 ssDAF-12/GRIP1 lit1-tk-luc reporter, luminescence; % of 3 µM dafachronic acid response. 1% of 370,000 active;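 active = activation above the mean over all tested compounds plus 3 SD, cut at about 0.9% in these data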;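 also: 0% = DMSO-only wells and 100% = 3 µM delta7-dafachronic acid wells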
Starred values were filed as active, the others as inactive; / = not tested or not shown.

SMILES	hgDAF-12 ag	DAX1 inh-1	DAX1 inh-2	hcDAF12 agonist	GAA850 FXN act	ssDAF12 agonist
O=C1[C@H]2[C@@H](c3ccc(F)cc3)N3C(=O)N(c4cccc(Cl)c4)C(=O)[C@@]3(Cc3ccc(Cl)cc3)[C@H]2C(=O)N1C1CCCCC1	2	1	-1	0	0	-1
CC(=O)Nc1ccc(Sc2ncccc2C(=O)Nc2cc(Cl)cc(Cl)c2)cn1	2	0	0	1	0	1.1*
COc1ccccc1C(=O)N1CCC2CCN(C(=O)OC(C)(C)C)C2C1 (stereo not drawn)	2	/	-2	-1	/	0
CCOC(=O)c1sc2nc3c(SCCC#N)cc(C(=O)c4cc(F)ccc4O)cn3c(=O)c2c1C	4	0	1	4	2	1.5*
Nn1c(SCc2cccc(F)c2)nnc1-c1cccnc1	2	5.7*	0	-1	0	1.1*
CC(=O)c1ccc(N=Nc2c(C)[nH]n(-c3ccccc3)c2=O)cc1	-2	0	0	2	2	0.9*
O=C(N/N=C/c1ccc(OCC(=O)N2CCCCC2)cc1)c1ccccc1O	6	0	1	5	2	1.7*
CCOC(=O)c1c(C)[nH]c(C)c1C(=O)COC(=O)c1ccc(Cl)nc1	4	1	0	-1	0	-1
COc1cccc(-c2nnc(SCC(=O)Nc3cc(C)ccc3OC)n2N)c1	-1	0	-1	3	0	-1
Cc1cc2[nH]c3c4ccccc4nc(C)c3c2cc1C	2	1	-1	4	-1	0
N#Cc1c(NC(=S)NC(=O)c2ccccc2)sc2c1CCCC2	3	1	0	-1	4	-2
CC(=O)Nc1ccc(NC(=O)c2ccc(COc3ccccc3)cc2)cc1	1	-1	0	-1	3	-1
O=c1oc2ccccc2n1Cc1cccc(Cl)c1	2	6.4*	0	-3	2	-2
Cc1ccc(OCC(=O)NC2=NCCS2)cc1	2	4.7*	0	-1	0	-1
O=C(Cc1c[nH]c2ccccc12)Nc1nccs1	3	1	0	2	2	0
c1cncc(CNc2nc(N3CCOCC3)nc(N3CCOCC3)n2)c1	0	-1	0	0	-2	-1
Clc1ccc(-c2nnc(CCc3ccccc3)o2)c(Cl)c1	8	3	2	5.8*	2	0
COc1ccc([C@H]2OC(=O)C[C@H]2C(=O)N2CCCC2)cc1OC	1	/	0	-1	/	-1
COc1cc(/C=N/NC(=O)c2ccccc2O)ccc1OCC(=O)Nc1ccccc1	4	2	0	-1	3	-1
COc1cccc(-c2cc3onc(-c4ccccc4)c3c(=O)n2C)c1	12*	2	3	5	3	0
OC(c1ccc(CN2CCCCC2)cc1)c1ncc(-c2ccccc2F)[nH]1 (stereo not drawn)	0	/	1	0	-1	-1
COC(CNC(=O)[C@H](Cc1ccccc1)NC1(C(=O)NC2CCCCC2)CCCC1)OC	-1	/	/	-1	/	-1
CC(C)(C)NC(=O)c1cc(-c2ccc3c(c2)OCO3)nc2ccccc12	4	0	-1	5.9*	3	0
COCCNC(=O)CN(C(=O)CCC(=O)Nc1ccccn1)c1ccc(OC)cc1	3	5.0*	0	-2	1	-1
COc1ccc2cc3cc(C(=O)N4CCCCCC4)oc3nc2c1	/	-1	/	/	1	/
SMILES	hgDAF-12 ag	DAX1 inh-1	DAX1 inh-2	hcDAF12 agonist	GAA850 FXN act	ssDAF12 agonist
COC(=O)c1cc2c(c3c4ccccc4n(S(C)(=O)=O)c13)C(=O)N(Cc1ccccc1)C2	3	/	-1	2	/	2.8*
Cc1ccc(-c2onc3ccc(C4(C)OCCO4)cc23)cc1	-1	0	0	-2	3	-1
CCOC(=O)c1c(NC(=O)CSc2nnc(C)c(=O)[nH]2)sc(C)c1-c1ccc(C)cc1	0	4.6*	0	0	1	-1
O=C(NCCc1ccc(Cl)cc1)c1ccc2c(c1)ncn2C1CCCCC1	-1	/	-1	-3	/	-1
CCNC(=O)N(C)[C@H]1C[C@H]2c3[nH]c4c(-c5cccc(C)c5)cccc4c3CCN2C[C@H]1[C@H](C)O	-1	/	0	-4	/	-1
FC(F)(F)c1ccccc1Cc1c(-c2ccco2)nc2c3ccccc3ccn12	-1	/	-1	2	/	1
CCOC(=O)c1c(C)oc2c1c(C=NCC1CCCO1)c(O)c1ccccc12 (stereo not drawn)	-4	6.6*	-1	0	2	-1
Cc1cccn2c(=O)c(/C=C(\C#N)S(=O)(=O)c3ccccc3)c(Oc3ccc(Cl)cc3)nc12	1	0	0	-1	3	-1
CN(CCCOC(=O)c1cc2ccccc2o1)C1CN(Cc2cn(Cc3ccccc3Cl)nn2)S(=O)(=O)C1 (stereo not drawn)	4	/	3	0	/	-1
COc1cccc(NC(=O)CSc2nnc(-c3ccc(C)cc3)o2)c1	11*	6.1*	6.5*	3	5	0
COC(=O)[C@]12C[C@H](CC(=O)NCCc3ccccc3OC)C(=O)N(Cc3ccc(Cl)cc3Cl)C1=C[C@H](C(C)C)O[C@@H]2C1CC1	2	/	-1	0	/	-1
COC(=O)[C@]12C[C@H](CC(=O)NCCCCc3ccccc3)C(=O)N(Cc3ccccc3)C1=C[C@H](COCc1ccccc1)O[C@@H]2C	0	/	-1	-3	/	-1
COc1ccc(OC)c(-c2nnc3n2N=C(c2ccc(OC)c(OC)c2)CS3)c1	-7	-2	2	-6	1	-2
Cc1ccc(CNC(=O)c2cc3c(=O)n(C)c4ccccc4c3n2C)cc1	0	5.6*	0	1	-1	-1
Cc1ccc(O)c(C=Nc2cc(C)ccc2O)c1	/	-2	/	/	4	/
CN(C)c1ccc(-c2nc3cc(N)ccc3o2)cc1	11*	-5	1	5.8*	1	1
COc1ccc(N2CCN(CCCNC(=O)CCc3ccc(F)cc3)CC2)cc1	3	/	1	0	/	-1
CC(C(=O)c1ccccc1)C(O)c1ccccn1 (stereo not drawn)	4	-1	1	1	0	-1
Cc1onc(NC(=O)c2ccc(Cl)cc2Cl)c1Br	11*	-1	2	1	3	-1
COc1ccc(OC)c(NC(=O)CSc2nncc(=O)n2N)c1	-1	0	1	-1	2	0.9*
CC1=C(C)NC(=S)SC1	-1	1	0	5.6*	0	-1
O=C(O)/C=C/C(=O)Nc1ccc(-n2nccc2C(F)(F)F)cc1	2	4.2*	0	1	4	-1
O=C(COc1ccc2ccccc2c1Br)N1CCCC1	3	0	3.9*	1	2	-1
Cn1cccc1C(=O)NC(=O)CSc1nc2ccccc2s1	4	0	1	4	0	1.0*
